High-throughput results deposited in PubChem BioAssay by National Center for Advancing Translational Sciences (NCATS).
DT40 TDP1 CPT: growth inhibition of DT40 Tdp1-/-;hTDP1 cells with camptothecin (screen for TDP1 inhibitors) | Potency, µM (doses to about 46.2 µM), usual class: inhibitors | chicken DT40 Tdp1-/-;hTDP1 cells + 20 nM CPT, ATP luminescence, 48 h | actives 12% (n = 420,000) | AID 686979; also: nearly all actives have a fitted effect of over 55% in size
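Chicken DT40 Tdp1-/- cells complemented with human TDP1, 400 cells/well, exposed to compounds plus 20 nM camptothecin for at least 48 h at 37 C; viability read as ATP content by CellTiter-Glo luminescence.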
DT40 TDP1 no CPT: qHTS for Inhibitors of human tyrosyl-DNA phosphodiesterase 1 (TDP1): qHTS in cells in absence of CPT | DT40 Tdp1-/- hTDP1 cells, no CPT, ATP luminescence, 48 h | Potency, µM (titrated, usually from 46.2 µM), usual class: inhibitors | actives 15% (n = 420,000) | AID 686978, 2013; also: nearly all actives have a fitted effect of over 55% in size
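Cells were dispensed at 400 per well, compounds added by pin tool, plates incubated ≥48 hr at 37 °C, then CellTiter-Glo added for 30 min at room temperature before luminescence reading. Line: DT40 Tdp1-/- complemented with hTDP1; camptothecin omitted.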
HepG2 tox: HepG2 cytotoxicity, counter-screen for TGF-b inhibitors. HepG2 CAGA-GFP viability, ATP luminescence, 18 h. Potency, µM (series often up to 46.1 µM), hits mostly cytotoxic. actives 0.76% (n = 410,000)
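HepG2 CAGA-GFP cells (1000/well, DMEM with 1% FBS) received compound, then TGF-beta at 500 pg/mL final, and were incubated 18 hours at 37 degrees C. Viability was read by CellTiter-Glo luminescence. Media-only wells were set as complete cell-killing and DMSO as no toxicity.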
TGFb inhibitor: inhibitors of TGF-b signaling. AID 588855. actives 1.2% (n = 410,000). HepG2 CAGA-GFP TGF-b/SMAD3 reporter, GFP fluorescence, 18 h; TGF-beta stimulated, 500 pg/mL final. Potency, µM (titrated, usually from 46.1 µM), usual class: inhibitors; also: nearly all actives have a fitted effect of over 65% in size
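Smad-responsive CAGA-GFP expression was quantified in HEPG2 cells exposed to compounds and 500 pg/mL final TGF-beta for 18 h at 37 degrees C; unstimulated wells defined full inhibition.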
S-ASM inh: inhibitors of human secretory acid sphingomyelinase. actives 0.006% (n = 340,000). Potency, µM (highest dose often 57.5 µM), actives largely listed as inhibitors. placental ASM, HMU-PC fluorogenic substrate, 60 min. P17405
Target sequence (P17405 47-631 limits assumed): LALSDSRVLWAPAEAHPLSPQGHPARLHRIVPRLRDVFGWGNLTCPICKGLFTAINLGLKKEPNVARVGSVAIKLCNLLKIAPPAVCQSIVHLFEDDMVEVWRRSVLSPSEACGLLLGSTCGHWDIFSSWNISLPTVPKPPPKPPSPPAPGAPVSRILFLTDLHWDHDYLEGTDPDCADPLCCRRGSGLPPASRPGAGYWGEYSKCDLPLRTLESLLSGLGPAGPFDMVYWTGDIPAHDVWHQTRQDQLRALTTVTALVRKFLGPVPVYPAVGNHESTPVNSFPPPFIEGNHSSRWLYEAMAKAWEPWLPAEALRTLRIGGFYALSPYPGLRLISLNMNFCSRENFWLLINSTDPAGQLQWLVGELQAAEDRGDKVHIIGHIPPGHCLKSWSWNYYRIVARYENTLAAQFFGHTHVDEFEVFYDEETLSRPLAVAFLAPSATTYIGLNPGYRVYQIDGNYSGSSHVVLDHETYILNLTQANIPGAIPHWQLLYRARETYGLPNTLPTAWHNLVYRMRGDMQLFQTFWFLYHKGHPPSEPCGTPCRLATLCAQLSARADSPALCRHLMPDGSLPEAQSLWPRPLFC
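Fluorogenic HMU-PC substrate (9 uM final) is turned over by placental ASM in 60 min at 37 C after a 10 min compound preincubation. Reaction ended by alkaline stop (pH 10), with fluorescence read at 386/447 nm.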
IL-1B inflam inh: blocks inflammasome-driven IL-1 beta release. THP-1 LPS/ATP IL-1B secretion, AlphaLISA, 16 h; hits give low values. activity change, % at 57.5 µM. actives 4.7% (n = 360,000); in the data active = activity change below about -50%; inconclusive = mostly about -30% to -49%
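Secreted IL-1B measured by AlphaLISA bead assay after 16 h compound exposure of THP-1 cells; compounds (final up to 57.5 uM) added 1 h before LPS (250 ng/mL) and ATP (1.25 mM) stimulation; lower signal means less secretion.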
Large screens that a line does not name were inactive. This is a sample that favours compounds with a hit; in the whole collection about 19% have one here. Unless noted, calls follow the shape of the dose curve; as a rule, active = well fitted curve in the direction sought with a large enough effect; inconclusive = small, poorly fitted or top-dose-only effect, or another doubt; inactive = no such curve, though single readings can be large; an effect the other way counts as inactive or inconclusive.

CC1CN(C2CCCCC2)C(=S)NC1=O (stereo not drawn)	none
CCN(CC)CCN(Cc1cc2cc3c(cc2[nH]c1=O)OCCO3)C(=S)NCC(C)C	DT40 TDP1 CPT inconclusive, DT40 TDP1 no CPT inconclusive, IL-1B inflam inh -61.9
N=c1c(C(=O)NCc2ccc(F)cc2)cc2c(=O)n3ccccc3nc2n1Cc1ccco1	DT40 TDP1 CPT 16µM, DT40 TDP1 no CPT 16µM
COc1ccc(CCN(C)S(=O)(=O)c2ccc(Cl)nc2)cc1OC	DT40 TDP1 no CPT inconclusive
O=C1/C(=C/c2ccc(O)c([N+](=O)[O-])c2)SC(=S)N1Cc1ccccc1	DT40 TDP1 CPT inconclusive, DT40 TDP1 no CPT 18.4µM
Cc1ccc(S(=O)(=O)N2CCCCC2)cc1NC(=O)CCOc1ccccc1	DT40 TDP1 CPT inconclusive, DT40 TDP1 no CPT inconclusive
CCOc1ccc(-c2cc3nc(C4CCN(C(=O)OC(C)(C)C)CC4)c(C(=O)Nc4ccc(C)cc4Cl)cn3n2)cc1	DT40 TDP1 CPT inconclusive, DT40 TDP1 no CPT inconclusive (no result: S-ASM inh, IL-1B inflam inh)
OCc1cccc(-c2cnc3c(Nc4cccc(OC(F)(F)C(F)F)c4)nccn23)c1	DT40 TDP1 CPT inconclusive, DT40 TDP1 no CPT 16µM, TGFb inhibitor inconclusive (no result: S-ASM inh)
CC(C)Cn1c(SC(C)C(=O)Nc2ccc3c(c2)OCCO3)nc2ccccc2c1=O (stereo not drawn)	DT40 TDP1 CPT 29µM, DT40 TDP1 no CPT inconclusive
Cc1cc(/C=C(/C#N)c2nc3ccccc3[nH]2)c(C)n1-c1cccc([N+](=O)[O-])c1	DT40 TDP1 CPT 16µM, DT40 TDP1 no CPT 13µM, IL-1B inflam inh -62
O=C(Cc1nn[nH]n1)c1ccccc1O	none
O=C(NCC(c1cccnc1)N1CCN(c2ccccc2F)CC1)c1ccccc1 (stereo not drawn)	DT40 TDP1 CPT inconclusive, DT40 TDP1 no CPT inconclusive
COc1ccc(S(=O)(=O)N2CCC(C(=O)N[C@@H](C)C(=O)NC3CCCC3)CC2)cc1	DT40 TDP1 CPT 16µM, DT40 TDP1 no CPT inconclusive
N=c1n(CCCOc2ccc(Br)cc2)c2ccccc2n1CC(N)=O	DT40 TDP1 CPT 18µM, DT40 TDP1 no CPT 16µM, TGFb inhibitor inconclusive
O=C(NCC(c1ccco1)N1CCCCC1)c1ccc([N+](=O)[O-])s1 (stereo not drawn)	DT40 TDP1 CPT 18µM, DT40 TDP1 no CPT 23µM, TGFb inhibitor 16µM
CC(C)CN1C(=O)C(=O)N(CC(=O)N(C)CC(=O)Nc2ccc(F)cc2)C1=O	none
CCc1ccc(C2=C(C)C(N3CCC(C(=O)Nc4ccc(F)cc4)CC3)=NS2(=O)=O)cc1	DT40 TDP1 CPT inconclusive, DT40 TDP1 no CPT inconclusive (no result: S-ASM inh, IL-1B inflam inh)
COc1ccc(NS(=O)(=O)c2cccc(C(=O)NNC(=O)c3cccc(NC(C)=O)c3)c2)cc1	none
COC(=O)c1ccccc1-c1cc(C)cc2c1OC(CNC(=O)c1cc(C)on1)C2 (stereo not drawn)	DT40 TDP1 no CPT inconclusive (no result: HepG2 tox, TGFb inhibitor, S-ASM inh, IL-1B inflam inh)
CCOC(=O)c1ccccc1NC(=O)CSc1nnc(COc2ccccc2)n1CC	DT40 TDP1 CPT inconclusive, DT40 TDP1 no CPT inconclusive
CCCCn1cc(S(=O)(=O)c2ccc(CC)cc2)c(=O)c2cc(F)c(N3CCCC(C)C3)cc21 (stereo not drawn)	DT40 TDP1 CPT 23µM, DT40 TDP1 no CPT 23µM (no result: S-ASM inh, IL-1B inflam inh)
N#Cc1cc2c(=O)n3ccccc3nc2n(-c2nnc(SCc3ccc(F)cc3)s2)c1=O	none (no result: S-ASM inh, IL-1B inflam inh)
CCOc1ccc(-c2cc3nc(C4CCN(C(=O)OC(C)(C)C)CC4)c(C(=O)Nc4ccc(C)cc4C)cn3n2)cc1	DT40 TDP1 CPT 18µM, DT40 TDP1 no CPT 21µM (no result: S-ASM inh, IL-1B inflam inh)
O=C(CSc1ccccn1)Nc1cccc(S(=O)(=O)N2CCCC2)c1	none
COC(=O)C(C)Sc1ncnc2c1c(-c1ccccc1)cn2-c1ccc(F)cc1 (stereo not drawn)	DT40 TDP1 CPT 4.1µM, DT40 TDP1 no CPT 16µM (no result: S-ASM inh, IL-1B inflam inh)
CC(=O)N1CCC(C(=O)Nc2cc(C)cc(C)c2)CC1	none
